An excerpt weighted towards active compounds, which were near 2.4% of everything screened.
Pol beta inh = qHTS Assay for Inhibitors of DNA Polymerase Beta; Pol beta primer extension/strand displacement, fluorescence kinetic; Potency, µM (doses to about 114 µM), actives largely listed as inhibitors; hit rate 1.3% among 340,000; AID 485314, 2010
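Kinetic readout of DNA synthesis with strand displacement by Pol beta. Compound and 10 nM enzyme sit 15 min at room temperature; 50 nM substrate starts the reaction, read immediately and at 10 min.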
L3MBTL1 inh = qHTS Assay for the Inhibitors of L3MBTL1. AlphaScreen L3MBTL1–H3K9me1 peptide binding. AID 485360, 2010. Potency, µM (titrated, usually from 57.1 µM), most hits filed as inhibitors. hit rate 0.66% among 230,000. Lethal(3)malignant brain tumor-like protein 1 (Homo sapiens), Q9Y468; further: nearly all actives have a fitted effect of over 60% in size
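First, the protein-peptide complex forms for 30 min at room temperature (L3MBTL1 50 nM, biotinylated H3K9me1 peptide 75 nM). Next, compounds are pin-transferred and incubated 30 min. Finally, AlphaScreen beads are added and read after 30 min.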
Pol kappa inh = qHTS for Inhibitors of Polymerase Kappa | DNA polymerase kappa (Homo sapiens), Q9UBT6 | purified Pol kappa, fluorescent DNA synthesis assay, 10 min | Potency, µM (series often up to 107 µM), usual class: inhibitors | hit rate 0.53% among 400,000
Target sequence (Q9UBT6 whole entry, looked up): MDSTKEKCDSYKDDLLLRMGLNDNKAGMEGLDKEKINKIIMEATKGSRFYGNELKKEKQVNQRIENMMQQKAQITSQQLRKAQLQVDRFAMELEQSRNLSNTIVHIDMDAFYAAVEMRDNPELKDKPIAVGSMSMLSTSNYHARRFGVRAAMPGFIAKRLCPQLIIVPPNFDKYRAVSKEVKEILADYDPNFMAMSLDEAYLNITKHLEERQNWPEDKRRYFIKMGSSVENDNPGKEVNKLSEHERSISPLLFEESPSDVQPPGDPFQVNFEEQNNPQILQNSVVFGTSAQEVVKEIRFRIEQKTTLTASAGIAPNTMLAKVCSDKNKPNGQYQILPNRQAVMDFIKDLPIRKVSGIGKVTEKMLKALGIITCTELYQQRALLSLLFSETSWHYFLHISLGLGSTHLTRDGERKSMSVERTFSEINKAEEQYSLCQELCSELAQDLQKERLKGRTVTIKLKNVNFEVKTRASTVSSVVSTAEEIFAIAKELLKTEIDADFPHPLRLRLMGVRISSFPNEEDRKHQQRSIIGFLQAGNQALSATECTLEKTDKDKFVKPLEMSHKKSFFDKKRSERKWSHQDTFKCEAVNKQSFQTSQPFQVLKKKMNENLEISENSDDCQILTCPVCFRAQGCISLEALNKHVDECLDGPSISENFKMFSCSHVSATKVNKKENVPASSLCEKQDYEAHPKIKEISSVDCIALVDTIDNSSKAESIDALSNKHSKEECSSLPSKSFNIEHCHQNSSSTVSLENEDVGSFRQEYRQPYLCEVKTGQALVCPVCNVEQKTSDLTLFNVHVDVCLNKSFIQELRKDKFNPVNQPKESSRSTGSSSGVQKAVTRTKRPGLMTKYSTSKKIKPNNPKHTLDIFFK
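Here, compound and 10 nM enzyme are combined for 15 min at room temperature; adding 50 nM substrate (final) starts DNA synthesis, tracked by fluorescence at 0 and 10 min against buffer-only wells.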
Pol eta inh = qHTS for Inhibitors of Polymerase Eta. hit rate 1.2% among 390,000. Potency, µM (titrated, usually from 114 µM), usual class: inhibitors. recombinant Pol eta, fluorescent DNA replication assay
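Pol eta (10 nM) was preincubated with compounds for 15 min at room temperature, after which fluorescent replication substrate (50 nM final) was added to start the reaction. Fluorescence was read kinetically at 0 and 10 min.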
Pol iota inh = qHTS for Inhibitors of Polymerase Iota; Pol iota fluorescent replication assay, 10 min; Potency, µM (titrated, usually from 115 µM), most hits filed as inhibitors; hit rate 1% among 390,000; AID 588590, 2011
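Pol iota at 10 nM preincubated 15 min with compounds at room temperature; reaction started with fluorescent substrate, 50 nM final. Fluorescence read kinetically at 0 and 10 min; buffer-only wells as negative control.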
Large screens that a line does not name were inactive; ! = not confirmed by another sample. The call rests on the fitted dose curve; in most records, active means well fitted curve in the direction sought with a large enough effect; inconclusive means small, poorly fitted or top-dose-only effect, or another doubt; inactive means no such curve, though single readings can be large; an effect the other way counts as inactive or inconclusive.

C=CC[C@]1(O)CC[C@H]2[C@@H]3CCC4=CC(=O)CCC4=C3C=C[C@@]21C	none (no result: Pol beta inh, L3MBTL1 inh, Pol eta inh, Pol iota inh)
O=C(O)c1[nH]n(-c2ccc(S(=O)(=O)O)cc2)c(=O)c1N=Nc1ccc(S(=O)(=O)O)cc1	Pol iota inh inconclusive (no result: Pol beta inh, L3MBTL1 inh, Pol eta inh)
CN(N=O)c1ccc(O)c(O)c1	Pol beta inh 0.631µM, Pol kappa inh 2.38µM, Pol eta inh 0.891µM, Pol iota inh 0.794µM (no result: L3MBTL1 inh)
Cc1[nH]n(-c2ccccc2)c(=O)c1C(c1cccc([N+](=O)[O-])c1O)c1c(C)[nH]n(-c2ccccc2)c1=O	Pol iota inh 0.28µM
COc1ccc(-c2nn3c(=O)cc(CN4CCN(S(=O)(=O)c5ccc(C)cc5)CC4)nc3s2)cc1	none (no result: L3MBTL1 inh)
CCC(=O)CCCCC[C@@H]1NC(=O)[C@H]2CCCCN2C(=O)[C@H]([C@@H](C)CC)NC(=O)[C@H](Cc2cn(OC)c3ccccc23)NC1=O	none (no result: Pol beta inh, L3MBTL1 inh, Pol eta inh, Pol iota inh)
CCCCn1c(N)c(C(=O)NCc2cccs2)c2nc3ccccc3nc21	Pol iota inh inconclusive
C[C@]12C=CC(=O)C=C1CCC1C2=CC[C@]2(C)[C@@H](C(=O)CN3CCN(c4cc(N5CCCC5)nc(N5CCCC5)n4)CC3)CC[C@@H]12 (some centres not stated)	Pol eta inh inconclusive (no result: L3MBTL1 inh, Pol kappa inh)
O=c1[nH]c(=O)n(Cc2ccccc2Cl)c(O)c1/C=C1/C=CC=N1	Pol beta inh inconclusive, Pol kappa inh inconclusive, Pol eta inh inconclusive, Pol iota inh 44.7µM
O=c1[nH]c(=S)[nH]c(O)c1N=Nc1ccc(S(=O)(=O)N2CCc3ccccc32)cc1	Pol beta inh 79.4µM (no result: L3MBTL1 inh)
CCN(CC)c1ccc(CC2C(=O)N(C)C(=O)N(C)C2=O)cc1	L3MBTL1 inh inconclusive, Pol iota inh inconclusive
CC(C)C[C@H](NC(=O)[C@H](Cc1ccccc1)NC(=O)CNC(=O)[C@H](C)NC(=O)[C@@H](N)Cc1ccc(O)cc1)C(=O)O	none (no result: Pol beta inh, L3MBTL1 inh, Pol eta inh, Pol iota inh)
Cc1cc(C(C#N)c2ccc(Cl)cc2)c(Cl)cc1NC(=O)c1cc(I)cc(I)c1O (configuration not stated)	L3MBTL1 inh inconclusive, Pol kappa inh inconclusive, Pol eta inh 50.1µM, Pol iota inh inconclusive (no result: Pol beta inh)
O=C1NC(=O)N(c2ccccc2)C(=O)/C1=C/c1coc2ccc(O)cc2c1=O	Pol kappa inh inconclusive, Pol eta inh inconclusive, Pol iota inh 22.4µM (no result: L3MBTL1 inh)
CCCCn1c(NS(=O)(=O)c2ccc(C)cc2)c(C(=O)OCC)c2nc3ccccc3nc21	Pol iota inh 2.5µM
COCCCn1c(N)c(C(=O)NCCC(C)C)c2nc3ccccc3nc21	Pol iota inh 4.47µM
N#CC(C#N)=Cc1ccc(N2CCOCC2)cc1	none (no result: L3MBTL1 inh)
O=c1c(-c2ccccc2)c(O)c2ccccc2n1-c1ccccc1	none (no result: L3MBTL1 inh)
CCOc1ccc2nc(N=Nc3c(O)[nH]c(=O)[nH]c3=O)sc2c1	Pol eta inh inconclusive
O=C(Nc1cccc(C(=O)Nc2cc(C(=O)Nc3ccc([S+](=O)([O-])[O-])c4cc([S+](=O)([O-])[O-])cc(SOOO)c34)ccc2F)c1)Nc1cccc(C(=O)Nc2cc(C(=O)Nc3ccc([S+](=O)([O-])[O-])c4cc([S+](=O)([O-])[O-])cc([S+](=O)([O-])[O-])c34)ccc2F)c1	Pol kappa inh 0.0597µM (no result: Pol beta inh, L3MBTL1 inh, Pol eta inh, Pol iota inh)
Cc1ccc(N2C(=O)/C(=C/c3ccc(CN(CCC#N)S(C)(=O)=O)o3)C(=O)NC2=S)cc1	Pol beta inh 6.3µM, L3MBTL1 inh 32µM, Pol kappa inh 18µM, Pol eta inh 2.2µM, Pol iota inh 3.2µM
COc1ccc(C=C(C(=O)O)c2ccc(OC)cc2)cc1	none (no result: Pol beta inh, L3MBTL1 inh)
C[C@H](N)C(=O)NCC(=O)N[C@H]1CSSC[C@@H](C(=O)O)NC(=O)[C@H](CO)NC(=O)[C@H]([C@@H](C)O)NC(=O)[C@H](Cc2ccccc2)NC(=O)[C@H]([C@@H](C)O)NC(=O)[C@H](CCCCN)NC(=O)[C@@H](Cc2c[nH]c3ccccc23)NC(=O)[C@H](Cc2ccccc2)NC(=O)[C@H](Cc2ccccc2)NC(=O)[C@H](CC(N)=O)NC(=O)[C@H](CCCCN)NC1=O	none (no result: Pol beta inh, L3MBTL1 inh, Pol eta inh, Pol iota inh)
CC(C)n1c(O)c(C2c3cc(Cl)ccc3Oc3[nH]c(=O)n(C(C)C)c(=O)c32)c(=O)[nH]c1=O (configuration not stated)	Pol eta inh inconclusive, Pol iota inh 15.8µM
Oc1ccccc1/C=N/NP(=S)(c1ccccc1)c1ccccc1	none
NC(Cc1ccc(Oc2cc(I)c(O)c(I)c2)c(I)c1)C(=O)O (configuration not stated)	Pol kappa inh 7.1µM (no result: Pol beta inh, L3MBTL1 inh, Pol eta inh, Pol iota inh)
COc1ccc2c(c1)CCc1c(C(=O)Nc3c(C)nn(Cc4ccccc4C)c3C)noc1-2	none (no result: L3MBTL1 inh)
CCOP(=S)(OCC)Oc1ccc(Cl)cc1Cl	none (no result: Pol beta inh, L3MBTL1 inh, Pol eta inh, Pol iota inh)
Cc1cc(C=C(C#N)C#N)ccc1N1CCCC1	Pol iota inh 89µM

Compound activity deposited in PubChem by National Center for Advancing Translational Sciences (NCATS).
